# Measured values from PubChem BioAssay AID1159580 (chemical genetic matrix, 2015).
# In all, about 5,500 compounds went through this assay and about 2,000 (36%) were called active. Not shown: some 18% with an inconclusive outcome. This is one part of the list. Unmarked numbers belong to inactive results. Rule as the data show it: active = normalized growth mostly below about 0.91 (no sharp cut-off); inconclusive = no clear call, values can overlap the other calls; inactive = mostly above about 0.92.
# Experiment: chemical genetic growth profiling, strain panel (AID 1159580);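 also: tested at 20 µM; growth read once vehicle control cultures reached saturation at 30 °C; 1 = growth at the plate median or of vehicle wells; lower values mean less growth of the strain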
# Settings: growth OD
smiles,measurement,setting,value
C=C1C(C)C2C(Cc3ccccc3)NC(=O)C23OC(=O)/C=C/C(=O)CCCC(C)C/C=C/C3C1O (stereo unspecified),normalized growth,"S. cerevisiae deletion strains, locus YAL013W, strain DEP1, active compounds read low",0.981
same,normalized growth,"S. cerevisiae deletion strains, locus YBR021W, strain FUR4, active compounds read low",0.956
same,normalized growth,"S. cerevisiae deletion strains, locus YBR229C, strain ROT2, active compounds read low",1.01
same,normalized growth,"S. cerevisiae deletion strains, locus YCL029C, strain bik1, active compounds read low",1.01
same,normalized growth,"S. cerevisiae deletion strains, locus YDL035C, strain GPR1, active compounds read low",0.952
same,normalized growth,"S. cerevisiae deletion strains, locus YDL074C, strain BRE1, active compounds read low",0.987
same,normalized growth,"S. cerevisiae deletion strains, locus YDL101C, strain DUN1, active compounds read low",1.01
same,normalized growth,"S. cerevisiae deletion strains, locus YDL134C, strain PPH21, active compounds read low",0.984
same,normalized growth,"S. cerevisiae deletion strains, locus YDL185W, strain tfp1, active compounds read low",1.02
same,normalized growth,"S. cerevisiae deletion strains, locus YDL192W, strain arf1, active compounds read low",0.994
same,normalized growth,"S. cerevisiae deletion strains, locus YDR101C, strain arx1, active compounds read low",1
same,normalized growth,"S. cerevisiae deletion strains, locus YDR150W, strain NUM1, active compounds read low",0.985
same,normalized growth,"S. cerevisiae deletion strains, locus YDR162C, strain NBP2, active compounds read low",0.912
same,normalized growth,"S. cerevisiae deletion strains, locus YDR318W, strain mcm21, active compounds read low",0.958
same,normalized growth,"S. cerevisiae deletion strains, locus YDR388W, active compounds read low",0.908 (active)
same,normalized growth,"S. cerevisiae deletion strains, locus YDR502C, strain sam2, active compounds read low",0.998
same,normalized growth,"S. cerevisiae deletion strains, locus YEL061C, strain CIN8, active compounds read low",1.01
same,normalized growth,"S. cerevisiae deletion strains, locus YER110C, active compounds read low",1.01
same,normalized growth,"S. cerevisiae deletion strains, locus YER155C, strain BEM2, active compounds read low",0.995
same,normalized growth,"S. cerevisiae deletion strains, locus YER167W, strain BCK2, active compounds read low",0.974
same,normalized growth,"S. cerevisiae deletion strains, locus YGL078C, strain dbp3, active compounds read low",0.99
same,normalized growth,"S. cerevisiae deletion strains, locus YGL086W, strain mad1, active compounds read low",0.998
same,normalized growth,"S. cerevisiae deletion strains, locus YGL248W, strain PDE1, active compounds read low",0.973
same,normalized growth,"S. cerevisiae deletion strains, locus YGR078C, strain PAC10, active compounds read low",0.864
same,normalized growth,"S. cerevisiae deletion strains, locus YGR135W, strain pre9, active compounds read low",0.99
same,normalized growth,"S. cerevisiae deletion strains, locus YGR229C, strain SMI1, active compounds read low",0.609 (active)
same,normalized growth,"S. cerevisiae deletion strains, locus YGR252W, strain gcn5, active compounds read low",0.966
same,normalized growth,"S. cerevisiae deletion strains, locus YHR030C, strain SLT2, active compounds read low",0.652 (active)
same,normalized growth,"S. cerevisiae deletion strains, locus YHR079C, strain IRE1 (second series), active compounds read low",1.01
same,normalized growth,"S. cerevisiae deletion strains, locus YHR094C, strain hxt1, active compounds read low",1
same,normalized growth,"S. cerevisiae deletion strains, locus YHR129C, strain ARP1, active compounds read low",0.972
same,normalized growth,"S. cerevisiae deletion strains, locus YHR200W, strain rpn10, active compounds read low",1.01
same,normalized growth,"S. cerevisiae deletion strains, locus YIL066C, strain RNR3, active compounds read low",0.988
same,normalized growth,"S. cerevisiae deletion strains, locus YIL073C, strain SPO22, active compounds read low",0.815
same,normalized growth,"S. cerevisiae deletion strains, locus YIL125W, strain kgd1, active compounds read low",0.99
same,normalized growth,"S. cerevisiae deletion strains, locus YIR030C, strain dcg1, active compounds read low",1.01
same,normalized growth,"S. cerevisiae deletion strains, locus YJL095W, strain BCK1, active compounds read low",1.01
same,normalized growth,"S. cerevisiae deletion strains, locus YJL134W, strain LCB3, active compounds read low",1
same,normalized growth,"S. cerevisiae deletion strains, locus YJL168C, strain set2, active compounds read low",1.01
same,normalized growth,"S. cerevisiae deletion strains, locus YJL187C, strain SWE1 (second series), active compounds read low",1.01
same,normalized growth,"S. cerevisiae deletion strains, locus YJR043C, strain POL32, active compounds read low",0.975
same,normalized growth,"S. cerevisiae deletion strains, locus YJR075W, strain HOC1, active compounds read low",1.03
same,normalized growth,"S. cerevisiae deletion strains, locus YKL009W, strain mrt4, active compounds read low",1.02
same,normalized growth,"S. cerevisiae deletion strains, locus YKL068W, active compounds read low",0.993
same,normalized growth,"S. cerevisiae deletion strains, locus YKL085W, strain MDH1 (second series), active compounds read low",0.977
same,normalized growth,"S. cerevisiae deletion strains, locus YKL085W, strain MDH1, active compounds read low",0.977
same,normalized growth,"S. cerevisiae deletion strains, locus YKL190W, strain CNB1, active compounds read low",1
same,normalized growth,"S. cerevisiae deletion strains, locus YKR001C, strain vps1, active compounds read low",0.935
same,normalized growth,"S. cerevisiae deletion strains, locus YLR039C, strain RIC1, active compounds read low",0.893
same,normalized growth,"S. cerevisiae deletion strains, locus YLR058C, strain SHM2, active compounds read low",1.01
same,normalized growth,"S. cerevisiae deletion strains, locus YLR102C, strain apc9, active compounds read low",1.01
same,normalized growth,"S. cerevisiae deletion strains, locus YLR262C, strain YPT6, active compounds read low",0.597 (active)
same,normalized growth,"S. cerevisiae deletion strains, locus YLR268W, strain sec22, active compounds read low",1.03
same,normalized growth,"S. cerevisiae deletion strains, locus YLR330W, strain CHS5, active compounds read low",0.988
same,normalized growth,"S. cerevisiae deletion strains, locus YLR342W, strain FKS1 (second series), active compounds read low",0.805
same,normalized growth,"S. cerevisiae deletion strains, locus YLR371W, strain rom2, active compounds read low",1.02
same,normalized growth,"S. cerevisiae deletion strains, locus YLR418C, strain cdc73, active compounds read low",0.94
same,normalized growth,"S. cerevisiae deletion strains, locus YML016C, strain PPZ1, active compounds read low",1
same,normalized growth,"S. cerevisiae deletion strains, locus YML032C, strain rad52, active compounds read low",1.01
same,normalized growth,"S. cerevisiae deletion strains, locus YML124C, strain tub3, active compounds read low",1.01
same,normalized growth,"S. cerevisiae deletion strains, locus YMR078C, strain ctf18, active compounds read low",1.01
same,normalized growth,"S. cerevisiae deletion strains, locus YMR223W, strain ubp8, active compounds read low",0.986
same,normalized growth,"S. cerevisiae deletion strains, locus YMR263W, strain SAP30, active compounds read low",1
same,normalized growth,"S. cerevisiae deletion strains, locus YMR307W, strain GAS1, active compounds read low",0.586 (active)
same,normalized growth,"S. cerevisiae deletion strains, locus YNL067W, strain RPL9B, active compounds read low",0.975
same,normalized growth,"S. cerevisiae deletion strains, locus YNL128W, strain TEP1, active compounds read low",0.973
same,normalized growth,"S. cerevisiae deletion strains, locus YNL153C, strain GIM3, active compounds read low",0.989
same,normalized growth,"S. cerevisiae deletion strains, locus YNL233W, strain BNI4, active compounds read low",1.02
same,normalized growth,"S. cerevisiae deletion strains, locus YNL250W, strain rad50, active compounds read low",1.01
same,normalized growth,"S. cerevisiae deletion strains, locus YNL271C, strain bni1, active compounds read low",0.96
same,normalized growth,"S. cerevisiae deletion strains, locus YNL298W, strain CLA4, active compounds read low",0.896 (active)
same,normalized growth,"S. cerevisiae deletion strains, locus YNL307C, strain MCK1, active compounds read low",0.841 (active)
same,normalized growth,"S. cerevisiae deletion strains, locus YNL322C, strain KRE1, active compounds read low",1.01
same,normalized growth,"S. cerevisiae deletion strains, locus YNR052C, strain pop2, active compounds read low",1.01
same,normalized growth,"S. cerevisiae deletion strains, locus YOL006C, strain TOP1, active compounds read low",0.79
same,normalized growth,"S. cerevisiae deletion strains, locus YOL012C, strain htz1",0.448
same,normalized growth,"S. cerevisiae deletion strains, locus YOL147C, strain pex11, active compounds read low",1
same,normalized growth,"S. cerevisiae deletion strains, locus YOR061W, strain CKA2, active compounds read low",0.996
same,normalized growth,"S. cerevisiae deletion strains, locus YOR069W, strain VPS5, active compounds read low",1
same,normalized growth,"S. cerevisiae deletion strains, locus YOR136W, strain idh2, active compounds read low",0.991
same,normalized growth,"S. cerevisiae deletion strains, locus YOR144C, strain elg1, active compounds read low",1
same,normalized growth,"S. cerevisiae deletion strains, locus YOR184W, strain ser1, active compounds read low",0.992
same,normalized growth,"S. cerevisiae deletion strains, locus YOR316C, strain cot1, active compounds read low",1.01
same,normalized growth,"S. cerevisiae deletion strains, locus YPL055C, strain LGE1, active compounds read low",0.97
same,normalized growth,"S. cerevisiae deletion strains, locus YPL241C, strain CIN2, active compounds read low",1
same,normalized growth,"S. cerevisiae deletion strains, locus YPR119W, strain clb2, active compounds read low",1
same,normalized growth,"S. cerevisiae deletion strains, locus YPR141C, strain kar3, active compounds read low",1.01
same,normalized growth,"S. cerevisiae deletion strains, locus YPR163C, strain tif3, active compounds read low",0.884 (active)
same,normalized growth,"S. cerevisiae deletion strains, locus YPR167C, strain met16, active compounds read low",1.01
same,normalized growth,"S. cerevisiae deletion strains, strain wtn01, active compounds read low",0.983
same,normalized growth,"S. cerevisiae strains, strain wild type, active compounds read low",0.966
